TRPM1 prom inh – MITF TRPM1 promoter inhibition in SK-MEL-5 cells. SK-MEL-5 TRPM1 promoter luciferase, 24 h. actives 0.83% (n = 330,000). inhibition, % at 12.5 µM;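 active means mean inhibition across replicates of 60% or more, whatever share of single replicates reaches that level; inconclusive means some that reach 60%, reason not given; inactive means mean inhibition across replicates below 60%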
MITF TRPM1 HTS – MITF TRPM1 promoter activation in melanoma cells. SK-MEL-5 TRPM1-promoter luciferase, 24 h; % of positive control, neutral wells = 0. activation, % at 12.5 µM. actives 0.75% (n = 300,000);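 active means mean activation of at least 80% with every replicate also reaching 80%; inconclusive means mean reaches 80% but some replicate falls short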
PAX8 reporter – PAX8 transcriptional activity inhibition. actives 1.2% (n = 360,000). AID 652154. inhibition, % at 12.6 µM. RMG-I TPO-luciferase reporter, SteadyGlo, 24 h;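 active means mean replicate inhibition at least 60% with every replicate also reaching 60%; inconclusive means only one of the two criteria is met; inactive means mean below 60% and not all replicates reaching 60%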;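 further: luciferase light reporting Pax8 driven TPO promoter activity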
Wnt act – Wnt/beta-catenin pathway activation; Wnt/beta-catenin reporter cell assay, activator, plate reader; activation, % at 9.35 µM; actives 1.2% (n = 300,000); AID 743398; in the data active means activation above about 30%, passing the limit was not always enough; inconclusive means no clear call, values can overlap the other calls
esBAF inh – inhibitors of esBAF chromatin remodeling in mouse ES cells | Bmi1-luciferase knock-in reporter, 24 h; 100% = twice the neutral-well signal | reporter increase, % at 12.5 µM | AID 602393 | actives 2% (n = 350,000); in the data active means activation above about 40%; inconclusive means no clear call, values can overlap the other calls;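 further: a rise in the Bmi1 reporter signal indicates esBAF inhibition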
EWS-Fli block – inhibitors of EWS/Fli oncoprotein transcriptional activity. A673 NR0B1-luciferase reporter, viability-normalised. inhibition, % at 12.6 µM. actives 0.67% (n = 350,000). AID 651661;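 active means mean inhibition of at least 50% after viability correction, with every replicate also passing that limit; inconclusive means mean reaches 50% but only one of two replicates passes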;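 further: firefly luciferase signal divided by Alamar Blue viability fluorescence both relative to DMSO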
A number is an active result; n = inactive; u = inconclusive; x = no result given. The list is not random: actives were taken first. Their share in the collection is about 4%.

SMILES | TRPM1 prom inh | MITF TRPM1 HTS | PAX8 reporter | Wnt act | esBAF inh | EWS-Fli block
COc1cccc(-c2ccc3c(c2)[C@H]2[C@H](CCN2S(=O)(=O)c2cccc(OC)c2)[C@@H](CO)N3)c1 | x | x | n | x | n | n
Cc1ccc(S(=O)(=O)N(C)C[C@H]2Oc3ccc(NC(=O)CCCCCC(=O)Nc4ccccc4N)cc3C(=O)N([C@H](C)CO)C[C@@H]2C)cc1 | x | x | x | x | x | n
O=C(Nc1ccccc1)OCC1CCCO1 (stereo unspecified) | n | n | n | n | n | n
O=[N+]([O-])c1ccc(C=CC=Cc2ccccc2)cc1 | x | x | n | n | 56 | n
CS(=O)(=O)Nc1ccc2c(c1)[C@@H]1C[C@@H](CC(=O)N3CCOCC3)O[C@@H](CO)[C@@H]1O2 | x | x | x | x | n | n
CCn1c(C)nc2cc(C(=O)N/N=C(\C)c3ccccc3O)ccc21 | n | 90 | n | n | x | n
O=C(CNC(=S)N(Cc1ccc(F)cc1)C1CCCCC1)NCC1CCCO1 (stereo unspecified) | n | n | n | n | x | n
CSc1cccc(NC(=O)c2sc3nc4n(c(=O)c3c2C)CCC4)c1 | n | u | n | n | 53.7 | n
CC1CCN(S(=O)(=O)c2ccc(C(=O)Nc3ccccn3)cc2)CC1 | n | n | n | n | x | n
Cc1cccc(/C=N/NC(=O)c2ccc(Br)cc2)c1 | n | n | n | x | 59 | x
CC(=O)n1cc(N(C(=O)CCl)c2ccc([N+](=O)[O-])cc2)c2ccccc21 | 69 | x | n | n | x | 56
CSCCC(c1nc2ccccc2[nH]1)n1c(-c2ccc(C)cc2)nc2ccccc21 (stereo unspecified) | x | x | n | n | x | n
CCOC(=O)/C=C(\C)Sc1cc(=O)oc2ccccc12 | n | n | 64.0 | n | n | x
Cc1ccc(S(=O)(=O)N2Cc3ccccc3CC2C(=O)NC(C)(C)C)cc1 (stereo unspecified) | n | n | n | n | n | n
N#Cc1ccc(NC(=O)COC(=O)CNC(=O)C2CCCCC2)cc1 | n | n | x | x | n | x
O=C1NC2(CCCCC2)C(=O)N1/N=C/c1ccccc1Br | n | n | n | n | 49.2 | n
COc1ccc2[nH]c(=O)c(-c3nnn(-c4ccccc4)n3)cc2c1 | n | n | n | n | 58 | n
CCCN(C)C[C@H]1OCCCC[C@H](C)Oc2ccc(NS(=O)(=O)c3ccc(F)cc3)cc2C(=O)N([C@@H](C)CO)C[C@@H]1C | x | x | 69 | x | n | n
Cc1cc(=O)oc2cc(OCCc3ccccc3)ccc12 | n | n | n | n | 66.5 | n
O=C(Nc1ccc(Cl)cc1)Nc1ccccc1Sc1ncc([N+](=O)[O-])s1 | n | n | n | 33 | n | n
Cc1cccc(S(=O)(=O)N2CC[C@@H]3[C@H]2c2cc(C4=CCCCC4)ccc2N[C@@H]3CO)c1 | x | x | 91 | x | n | n
CC(C)CC#Cc1ccc2c(c1)O[C@@H](CN(C)Cc1ccncc1)[C@@H](C)CN([C@@H](C)CO)S2(=O)=O | x | x | n | x | n | n
C[C@H](CO)N1C[C@H](C)[C@H](CN(C)C(=O)c2ccccn2)Oc2ncc(C3=CCCC3)cc2C1=O | x | x | n | x | n | n
O=C(Nc1csc([N+](=O)[O-])c1)Nc1ccccc1Cl | n | x | n | n | x | n
CCC(=O)Nc1cccc(C(=O)OCC(=O)c2ccccc2Cl)c1 | n | n | x | x | 50.8 | x
SMILES | TRPM1 prom inh | MITF TRPM1 HTS | PAX8 reporter | Wnt act | esBAF inh | EWS-Fli block
O=C(Nc1ccc(Br)cc1)C1Cc2ccccc2O/C1=N\O (stereo unspecified) | n | n | n | n | 55.2 | n
O=C(c1cc2cc(F)ccc2[nH]1)N1CCc2ccccc21 | n | n | n | 42 | 63 | n
COc1ccc(Cc2nc(-c3ccc(Br)o3)no2)cc1OC | n | n | n | n | 48.9 | n
CO[C@@H]1CN(C)C(=O)c2cc(NC(=O)c3ccccc3)ccc2OC[C@H](C)N(CC2CC2)C[C@@H]1C | x | x | n | x | n | n
Cc1ccc(N/C=C/C(=O)c2ccc(C)cc2)cc1 | n | n | x | x | n | x
CCOc1ccc(OCCSc2nnnn2-c2ccccc2)cc1 | n | n | n | n | n | x
COc1ccc(Nc2nc3ccc(OC)cc3s2)cc1 | n | 91 | n | n | x | n
C[C@@H]1CCCCO[C@H](CN(C)S(=O)(=O)c2ccc(Cl)cc2)[C@H](C)CN([C@H](C)CO)C(=O)c2cc(NS(=O)(=O)c3cccs3)ccc2O1 | x | x | n | x | n | n
Cc1nn2c(N)c(-c3ccccc3)cnc2c1-c1ccccc1 | n | x | n | n | 50 | n
COc1ccc(S(=O)(=O)Nc2ccc3c(c2)C(=O)N([C@@H](C)CO)C[C@H](C)[C@@H](CN(C)S(=O)(=O)c2ccc(Cl)cc2)OCCCC[C@H](C)O3)cc1 | x | x | 65 | x | n | n
COc1cccc(-c2ccc(C3[C@H]4CNC[C@@H]3N4S(=O)(=O)c3cccc(Cl)c3)cc2)c1 (stereo partly specified) | x | x | n | x | x | n
O=C(N/N=C/c1cccc(NC(=O)c2ccc(Cl)cc2)c1)c1ccc(O)cc1 | n | n | n | n | u | n
NS(=O)(=O)c1ccc(CNc2ccc3ccccc3n2)cc1 | n | x | n | n | 52 | n
C=CCn1c(=NC(=O)c2cccs2)sc2cccc(OC)c21 | n | n | n | n | n | n
CC(=O)Nc1ccc(NC(=O)C(C)Sc2nnc(-c3ccc4c(c3)OCO4)o2)cc1 (stereo unspecified) | n | n | n | n | n | n
O=C(O)COCC(=O)N1CCN(c2cc(C(F)(F)F)nc3ccccc23)CC1 | n | n | n | n | n | n
COc1ccccc1-c1cn(CC[C@H]2CC[C@@H](NC(=O)NC(C)C)[C@@H](CO)O2)nn1 | x | x | n | x | n | n
C[C@@H]1CCCCO[C@H](CN(C)Cc2ccc(C(F)(F)F)cc2)[C@H](C)CN([C@@H](C)CO)C(=O)c2cc(NC(=O)Nc3ccc(F)cc3)ccc2O1 | x | x | 91 | x | n | n
CCC(=O)N1CC(=O)N2[C@H](C1)[C@H](c1ccc(-c3cccnc3)cc1)[C@@H]2CO | x | x | n | x | x | n
O=[N+]([O-])c1ccccc1OCCCOc1cccc2cccnc12 | n | x | n | n | 60 | n
C/C=C/c1ccc([C@@H]2[C@@H](CO)N(C(=O)CN(C)C)C23CN(C(=O)C2CCC2)C3)cc1 | x | x | n | x | x | n
Oc1cccc(Oc2ncc(C(F)(F)F)cc2Cl)c1 | n | n | n | 64.5 | x | n
Cc1ccc2c(Cl)c(C(=O)Nc3cc(C)on3)sc2c1 | n | n | n | 42.2 | 60.3 | x
CC(=O)Nc1ccc(NC(=O)c2cc(-c3ccc(F)cc3C)n[nH]2)cc1 | x | x | n | n | 61.3 | n
CN(C)CC#Cc1cccc(-c2nc(C(=O)N3CCN(Cc4ccccc4)CC3)cc3c2[C@H](CCO)N(S(=O)C(C)(C)C)C3)c1 (stereo partly specified) | x | x | n | x | x | x
O=c1c(Br)c(Br)cnn1-c1ccccc1 | 92 | n | 107 | n | x | u
COc1ccc(CN(C)C[C@@H]2Oc3ccc(NC(=O)Cn4cnnn4)cc3CC(=O)N([C@@H](C)CO)C[C@@H]2C)cc1 | x | x | n | x | n | n
CCOc1nc(N2CCOCC2)nc(C)c1[N+](=O)[O-] | n | n | n | 32.8 | n | n

Compound activity deposited in PubChem by Broad Institute.
